PubChem BioAssay (Tox21)
Unmarked numbers belong to inactive results. Results filed as inconclusive are left out. Active and inactive are the calls of the source. Unless noted, the call rests on the fitted dose curve; in most records, active means well fitted curve in the direction sought with a large enough effect in the repeat runs; inconclusive means weak or mixed curves; inactive means no such curve, though single readings can be large; an effect the other way counts as inactive or inconclusive. Non-standard residues stand in square brackets, D forms with d. Residues, ends and D or L forms follow the SMILES beside them. *: point of attachment. Sta = CC(C)C[C@H](N)[C@@H](O)CC(=O)O; Isovaleryl = CC(C)CC(=O)*

Assay: qHTS assay for small molecule disruptors of the mitochondrial membrane potential - cell viability (AID 720634; calls by dose curve;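 further: human HepG2 liver cancer cells; nearly all actives have a fitted effect of over 20% in size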)
Details: HepG2 viability, ATP luminescence (CellTiter-Glo), 1 h; series mostly up to 83.2 µM; activity change, negative = cytotoxicity: at the top concentration
Method in brief: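 After overnight attachment at 37 C, HepG2 cells received compound or DMSO vehicle for 1 hr. Viability is then taken from ATP-driven luminescence following a 30 min room-temperature CellTiter-Glo step.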
On the % scale 0 is the no-effect control and ±100 the full control effect.

Row | Compound | activity change, negative = cytotoxicity
1 | CCCC[O][Al]([O]CCCC)[O]CCCC | 6.64%
2 | CCOC(=O)CC | 14.7%
3 | OCCC(F)(F)C(F)(F)C(F)(F)C(F)(F)C(F)(F)C(F)(F)F | 9.6%
4 | C[n+]1ccccc1/C=N/O | 5.47% [at 39.1 µM]
5 | c1coc(Cn2cccc2)c1 | 3.68%
6 | CCCCC(CC)COC(=O)CC#N (stereo not drawn) | -11.5%
7 | CC(C)c1cc(C(C)C)cc(C(C)C)c1 | 6.64%
8 | CCOC(=O)[C@H](CCc1ccccc1)N[C@H]1CS[C@H](c2cccs2)CN(CC(=O)O)C1=O | -2.85%
9 | COc1cc(OC)cc(OC)c1 | 1.18%
10 | O=C(O)COc1ccc2ccccc2c1 | 12.8%
11 | Cc1cccc(N)n1 | -2.47% [at 95.3 µM]
12 | O=C(c1ccccc1)c1cccc(O)c1 | -5.12% [at 95.3 µM]
13 | CCCCCCCC(=O)N(C)C | -17.9%
14 | CC/C=C\CCOC(=O)c1ccccc1 | 4.22%
15 | CCCOc1ccc(C(=O)OCCN(CC)CC)cc1N | 2.35%

Assay: qHTS assay for small molecule disruptors of the mitochondrial membrane potential (AID 720635); further: potency means the concentration at half of the fitted maximal effect
Details: HepG2 mitochondrial membrane potential, Mito-MPS dye ratio; series mostly up to 83.2 µM; ratio activity, negative = MMP loss: at the top concentration
Method in brief: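 Mitochondrial membrane potential tracked with Mito-MPS dye, red aggregates (ex 540/em 590 nm) against green monomers (ex 490/em 535 nm). Compound treatment 1 hr at 37C, dye 30 min in HepG2.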

Row | Compound | ratio activity, negative = MMP loss | Potency
16 | COc1cnc(NS(=O)(=O)c2ccc(N)cc2)nc1 | 5.08% [at 39.1 µM] | –
17 | CCCCCCCCOCCC#N | 7.85% | –
18 | NC[C@H]1O[C@H](O[C@H]2[C@H](O)[C@@H](O[C@H]3O[C@H](CO)[C@@H](O)[C@H](N)[C@H]3O)[C@H](N)C[C@@H]2N)[C@H](N)[C@@H](O)[C@@H]1O | – | inactive
19 | C=CCOC(=O)CCCCCCCC | 6.12% [at 95.3 µM] | –
20 | CC(C)(Sc1cc(C(C)(C)C)c(O)c(C(C)(C)C)c1)Sc1cc(C(C)(C)C)c(O)c(C(C)(C)C)c1 | 5.27% [at 39.1 µM] | –
21 | CC(=O)c1c(C)cc(C(C)(C)C)cc1C | -15.7% | –
22 | Nc1cc(S(=O)(=O)O)ccc1O | -11.7% | –
23 | O=C(O)Cc1ccccc1Oc1ccc(Cl)cc1Cl | -8.81% | –
24 | CCCCCCCCC1CO1 (stereo not drawn) | 7.77% [at 95.3 µM] | –
25 | N=C(N)N | 12% | –
26 | COC(=O)c1ccc(C(=O)O)cc1 | -12.4% | –
27 | CC(C)CC(=O)N[C@H](C(=O)N[C@H](C(=O)N[C@@H](CC(C)C)[C@@H](O)CC(=O)N[C@@H](C)C(=O)N[C@@H](CC(C)C)[C@@H](O)CC(=O)O)C(C)C)C(C)C (Isovaleryl-VV[Sta]A[Sta]-OH) | -14.6% | –
28 | Cc1ccc(O)c([N+](=O)[O-])c1 | 9.16% [at 95.3 µM] | –
29 | Cc1ccc(NC(N)=O)cc1 | 19.1% [at 95.3 µM] | –
30 | CCOCCOCCOC(C)=O | 21.2% [at 95.3 µM] | –
31 | CCCCCCCCCCCCCC(=O)OCC | 13.1% | –
32 | C[C@@H]1CC[C@@]2(OC1)O[C@H]1C[C@H]3[C@@H]4CC[C@H]5C[C@@H](O)CC[C@]5(C)[C@H]4CC(=O)[C@]3(C)[C@H]1[C@@H]2C | 13.3% [at 39.1 µM] | –

Row | Compound | ratio activity, negative = MMP loss | Potency
33 | CC(=O)Nc1ccc(S(=O)(=O)Nc2cc(C)on2)cc1 | 8.02% | –
34 | C=CCn1cc[n+](C)c1 | 6.17% [at 95.3 µM] | –
35 | CCCC[O][Al]([O]CCCC)[O]CCCC | 12.3% | –
36 | CCOC(=O)CC | 30% | –
37 | OCCC(F)(F)C(F)(F)C(F)(F)C(F)(F)C(F)(F)C(F)(F)F | 17.1% | –
38 | C[n+]1ccccc1/C=N/O | 15.7% [at 39.1 µM] | –
39 | c1coc(Cn2cccc2)c1 | 7.12% | –
40 | CCCCC(CC)COC(=O)CC#N (stereo not drawn) | 15.8% | –
41 | CC(C)c1cc(C(C)C)cc(C(C)C)c1 | 26.9% | –
42 | CCOC(=O)[C@H](CCc1ccccc1)N[C@H]1CS[C@H](c2cccs2)CN(CC(=O)O)C1=O | 15% | –
43 | COc1cc(OC)cc(OC)c1 | 9.16% | –
44 | O=C(O)COc1ccc2ccccc2c1 | -12.6% | –
45 | Cc1cccc(N)n1 | 22.6% [at 95.3 µM] | –
46 | O=C(c1ccccc1)c1cccc(O)c1 | – | 27.7 µM (active)
47 | CCCCCCCC(=O)N(C)C | 6.82% | –
48 | CC/C=C\CCOC(=O)c1ccccc1 | 16.8% | –
49 | CCCOc1ccc(C(=O)OCCN(CC)CC)cc1N | 13.6% | –

Assay: qHTS assay to test for compound auto fluorescence at 590 nm (red) in HepG2 cells (AID 720674)
Details: HepG2 autofluorescence, red 540/590 nm, 1 h; series mostly up to 91.3 µM; fluorescence, relative to Rose Bengal: at the top concentration
Method in brief: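 We screened compounds on adherent HepG2 cells, incubating them for an hour at 37 C in 5% CO2 before reading emission at 590 nm under 540 nm excitation; values reflect equivalence to Rose Bengal sodium fluorescence.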

Row | Compound | fluorescence, relative to Rose Bengal | outcome
50 | COc1cnc(NS(=O)(=O)c2ccc(N)cc2)nc1 | -0.0895% [at 18.6 µM] | –
51 | CCCCCCCCOCCC#N | 0.294% | –
52 | NC[C@H]1O[C@H](O[C@H]2[C@H](O)[C@@H](O[C@H]3O[C@H](CO)[C@@H](O)[C@H](N)[C@H]3O)[C@H](N)C[C@@H]2N)[C@H](N)[C@@H](O)[C@@H]1O | – | inactive
53 | C=CCOC(=O)CCCCCCCC | 0.0301% | –
54 | CC(C)(Sc1cc(C(C)(C)C)c(O)c(C(C)(C)C)c1)Sc1cc(C(C)(C)C)c(O)c(C(C)(C)C)c1 | 0.757% [at 18.6 µM] | –
55 | CC(=O)c1c(C)cc(C(C)(C)C)cc1C | -0.0791% | –
56 | Nc1cc(S(=O)(=O)O)ccc1O | -0.0836% | –
57 | O=C(O)Cc1ccccc1Oc1ccc(Cl)cc1Cl | -0.0344% [at 46 µM] | –
58 | CCCCCCCCC1CO1 (stereo not drawn) | 0.0686% [at 95.7 µM] | –
59 | N=C(N)N | -0.143% [at 46 µM] | –
60 | COC(=O)c1ccc(C(=O)O)cc1 | -0.0336% | –
61 | CC(C)CC(=O)N[C@H](C(=O)N[C@H](C(=O)N[C@@H](CC(C)C)[C@@H](O)CC(=O)N[C@@H](C)C(=O)N[C@@H](CC(C)C)[C@@H](O)CC(=O)O)C(C)C)C(C)C (Isovaleryl-VV[Sta]A[Sta]-OH) | -0.371% [at 46 µM] | –
62 | Cc1ccc(O)c([N+](=O)[O-])c1 | -0.172% [at 95.7 µM] | –
63 | Cc1ccc(NC(N)=O)cc1 | -0.0644% | –
64 | CCOCCOCCOC(C)=O | 0.0912% [at 95.7 µM] | –
65 | CCCCCCCCCCCCCC(=O)OCC | -0.0613% | –
66 | C[C@@H]1CC[C@@]2(OC1)O[C@H]1C[C@H]3[C@@H]4CC[C@H]5C[C@@H](O)CC[C@]5(C)[C@H]4CC(=O)[C@]3(C)[C@H]1[C@@H]2C | -1.11% [at 18.6 µM] | –

Row | Compound | fluorescence, relative to Rose Bengal | outcome
67 | CC(=O)Nc1ccc(S(=O)(=O)Nc2cc(C)on2)cc1 | 0.177% [at 46 µM] | –
68 | C=CCn1cc[n+](C)c1 | -0.0134% [at 95.7 µM] | –
69 | CCCC[O][Al]([O]CCCC)[O]CCCC | -0.0167% | –
70 | CCOC(=O)CC | -0.0082% | –
71 | OCCC(F)(F)C(F)(F)C(F)(F)C(F)(F)C(F)(F)C(F)(F)F | 0.0086% | –
72 | C[n+]1ccccc1/C=N/O | 0.247% [at 18.6 µM] | –
73 | c1coc(Cn2cccc2)c1 | -0.0015% | –
74 | CCCCC(CC)COC(=O)CC#N (stereo not drawn) | -0.0453% | –
75 | CC(C)c1cc(C(C)C)cc(C(C)C)c1 | -0.136% | –
76 | CCOC(=O)[C@H](CCc1ccccc1)N[C@H]1CS[C@H](c2cccs2)CN(CC(=O)O)C1=O | 0.168% [at 46 µM] | –
77 | COc1cc(OC)cc(OC)c1 | -0.285% [at 46 µM] | –
78 | O=C(O)COc1ccc2ccccc2c1 | -0.143% | –
79 | Cc1cccc(N)n1 | -0.226% [at 95.7 µM] | –
80 | O=C(c1ccccc1)c1cccc(O)c1 | 0.248% [at 95.7 µM] | –
81 | CCCCCCCC(=O)N(C)C | 0.009% | –
82 | CC/C=C\CCOC(=O)c1ccccc1 | 0.383% | –
83 | CCCOc1ccc(C(=O)OCCN(CC)CC)cc1N | -0.0809% [at 46 µM] | –
